According to PubChem BioAssay (NCI):
Compounds without any hit were thinned out: in the full panel of roughly 79,000, 15% have a hit. Unmarked numbers belong to inactive results. Calls of active or inactive are those of the source. Cut-off read from the data, not from the text of the source: active = growth inhibition above about 70%; inactive = the rest.

What was measured:
[1] = NCI Yeast Anticancer Drug Screen. Data for the rad52 strain (AID 147);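 note: 0% = growth of vehicle-treated control cultures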; conditions: S. cerevisiae rad52 mutant growth inhibition, stronger effect = higher value
Method in brief: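 Screen used a yeast mutant impaired in DNA repair. After compound exposure, growth was measured. Values reflect inhibition compared with vehicle-treated cells.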

[2] = NCI Yeast Anticancer Drug Screen. Data for the wt1 strain (AID 149);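 note: 0% = growth of vehicle-treated wt1 cultures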; conditions: S. cerevisiae wt1 strain (SPY 50644) growth inhibition, stronger effect = higher value
Method in brief: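 Readout: yeast growth inhibition, normalised to vehicle controls, in the wt1 strain exposed to test compounds.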

[3] = NCI Yeast Anticancer Drug Screen. Data for the rad50EPP+ strain (AID 151);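 note: 0% = growth of vehicle-treated control cultures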; conditions: S. cerevisiae rad50 mutant strain, stronger effect = higher value
Method in brief: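 Exposing the rad50EPP+ strain to each compound, growth was compared with vehicle-only cultures to give inhibition.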

[4] = NCI Yeast Anticancer Drug Screen. Data for the mgt1 strain (AID 153); conditions: S. cerevisiae mgt1 mutant growth inhibition, stronger effect = higher value
Method in brief: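 Genetically defined yeast (mgt1) treated with compound; inhibition of growth expressed against vehicle-treated controls.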

[5] = NCI Yeast Anticancer Drug Screen. Data for the rad50 strain (AID 155);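 note: 0% = growth of vehicle-only cultures of the same strain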; conditions: S. cerevisiae rad50 strain growth inhibition, stronger effect = higher value
Method in brief: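 Compounds were tested on a yeast strain with an engineered DNA damage repair alteration; the reported value is growth inhibition normalised to vehicle treatment.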

[6] = NCI Yeast Anticancer Drug Screen. Data for the mec2-1 strain (AID 157); conditions: S. cerevisiae mec2-1 strain, stronger effect = higher value
Method in brief: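 Readout is yeast growth inhibition, normalised to vehicle-treated controls, in the mec2-1 strain exposed to compound.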

[7] = NCI Yeast Anticancer Drug Screen. Data for the rad14 strain (AID 159);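 note: 0% = growth of vehicle-treated control cultures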; conditions: S. cerevisiae rad14 strain growth inhibition, stronger effect = higher value
Method in brief: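 Compound-treated yeast with a defined DNA-repair lesion; growth inhibition normalised to vehicle-treated cultures.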

[8] = NCI Yeast Anticancer Drug Screen. Data for the sgs1 mgt1 strain (AID 161);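 note: 0% = growth of cultures given vehicle only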; conditions: S. cerevisiae sgs1 mgt1 strain, stronger effect = higher value
Method in brief: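 Compounds are added to genetically altered yeast, and growth is compared with cultures given vehicle alone to give percent inhibition.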

[9] = NCI Yeast Anticancer Drug Screen. Data for the CLN2oe strain (AID 163);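 note: 0% = growth of vehicle-only control cultures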; conditions: S. cerevisiae CLN2oe strain, stronger effect = higher value
Method in brief: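 Values reflect how much compound exposure reduced yeast growth, referenced to vehicle-exposed cells. Assay organism is a strain with a defined genetic change affecting cell-cycle control.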

[10] = NCI Yeast Anticancer Drug Screen. Data for the cln2 rad14 strain (AID 165);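 note: 0% = growth equal to vehicle treated cultures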; conditions: S. cerevisiae cln2 rad14 strain, stronger effect = higher value
Method in brief: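 Relative to vehicle controls, growth inhibition of compound-treated cln2 rad14 yeast was recorded.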

[11] = NCI Yeast Anticancer Drug Screen. Data for the bub3 strain (AID 167); conditions: S. cerevisiae bub3 mutant strain, stronger effect = higher value
Method in brief: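 Growth of a checkpoint-deficient yeast mutant is measured after compound exposure. Values represent inhibition relative to vehicle.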

[12] = NCI Yeast Anticancer Drug Screen. Data for the wt2 strain (AID 169);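 note: 0% = growth of vehicle-treated yeast cultures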; conditions: S. cerevisiae wt2 strain growth inhibition, stronger effect = higher value
Method in brief: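 Values express reduction in yeast growth under compound treatment, referenced to vehicle-treated cells.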

[13] = NCI Yeast Anticancer Drug Screen. Data for the mlh1 strain (AID 171);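 note: 0% = growth of vehicle-treated control cultures of the same strain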; conditions: S. cerevisiae mlh1 strain growth inhibition, stronger effect = higher value
Method in brief: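 Steps: expose the defined-mutant yeast strain to compound; expose a parallel culture to vehicle; measure growth; express compound effect as inhibition relative to the vehicle culture.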

[14] = NCI Yeast Anticancer Drug Screen. Data for the sgs1 strain (AID 173);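 note: 0% = growth of vehicle-only control cultures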; conditions: S. cerevisiae sgs1 mutant, stronger effect = higher value
Method in brief: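 Treat defined-mutant yeast with compound; measure growth; calculate inhibition relative to vehicle-treated cells.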

[15] = NCI Yeast Anticancer Drug Screen. Data for the mlh1 rad18 strain (AID 175); conditions: S. cerevisiae mlh1 rad18 strain growth inhibition, stronger effect = higher value
Method in brief: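 Test agents were incubated with a yeast strain of defined genotype (DNA damage repair defect). Inhibition of growth was derived by comparison with vehicle-exposed cultures.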

[16] = NCI Yeast Anticancer Drug Screen. Data for the rad18 strain (AID 177); conditions: S. cerevisiae rad18 mutant growth inhibition, stronger effect = higher value
Method in brief: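 A genetically defined yeast mutant impaired in DNA damage repair was treated with test compounds, then its growth was measured against cultures receiving vehicle alone.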

[17] = at 5.0 µM (retest, dose inferred, filed as 0.5)
[18] = at 50.0 µM (retest, dose inferred, filed as 5.0)

**Q.** What does the source list for `CCCCCCc1cc(C(=O)OC/C(C)=N/NC(N)=O)c2ccccc2n1`?
**A.** growth inhibition ([1]; at 1.2 µM): -1%; growth inhibition ([1]; at 3.7 µM): -1%; growth inhibition ([1]; at 11.0 µM): 1%; growth inhibition ([1]; at 33.0 µM): -1%; growth inhibition ([1]; at 100.0 µM): -3%; growth inhibition ([2]; at 1.2 µM): -2%; growth inhibition ([2]; at 3.7 µM): 1%; growth inhibition ([2]; at 11.0 µM): -4%; growth inhibition ([2]; at 33.0 µM): -5%; growth inhibition ([2]; at 100.0 µM): -5%; growth inhibition ([3]; at 1.2 µM): -1%; growth inhibition ([3]; at 3.7 µM): -3%; growth inhibition ([3]; at 11.0 µM): -4%; growth inhibition ([3]; at 33.0 µM): 2%; growth inhibition ([3]; at 100.0 µM): 3%; growth inhibition ([4]; at 1.2 µM): -3%; growth inhibition ([4]; at 3.7 µM): -3%; growth inhibition ([4]; at 11.0 µM): -2%; growth inhibition ([4]; at 33.0 µM): -5%; growth inhibition ([4]; at 100.0 µM): -5%; growth inhibition ([5]; at 1.2 µM): -3%; growth inhibition ([5]; at 3.7 µM): -3%; growth inhibition [5, 17]: -3%; growth inhibition ([5]; at 11.0 µM): 0%; growth inhibition ([5]; at 33.0 µM): -4%; growth inhibition [5, 18]: 32%; growth inhibition ([5]; at 50.0 µM): 26.6%; growth inhibition ([5]; at 100.0 µM): -4%; growth inhibition ([6]; at 1.2 µM): -4%; growth inhibition ([6]; at 3.7 µM): -2%; growth inhibition [6, 17]: -6%; growth inhibition ([6]; at 11.0 µM): -6%; growth inhibition ([6]; at 33.0 µM): -3%; growth inhibition [6, 18]: 42%; growth inhibition ([6]; at 50.0 µM): -1.15%; growth inhibition ([6]; at 100.0 µM): -7%; growth inhibition ([7]; at 1.2 µM): 0%; growth inhibition ([7]; at 3.7 µM): 3%; growth inhibition ([7]; at 11.0 µM): 3%; growth inhibition ([7]; at 33.0 µM): 0%; growth inhibition ([7]; at 100.0 µM): -4%; growth inhibition [8, 17]: -4%; growth inhibition [8, 18]: 47%; growth inhibition ([8]; at 50.0 µM): 31%; growth inhibition ([9]; at 1.2 µM): -3%; growth inhibition ([9]; at 3.7 µM): -11%; growth inhibition ([9]; at 11.0 µM): -5%; growth inhibition ([9]; at 33.0 µM): -13%; growth inhibition ([9]; at 100.0 µM): -10%; growth inhibition [10, 17]: -1%; growth inhibition [10, 18]: 21%; growth inhibition ([10]; at 50.0 µM): -12.3%; growth inhibition ([11]; at 1.2 µM): 0%; growth inhibition ([11]; at 3.7 µM): -4%; growth inhibition [11, 17]: -2%; growth inhibition ([11]; at 11.0 µM): -2%; growth inhibition ([11]; at 33.0 µM): 3%; growth inhibition [11, 18]: 77% (active); growth inhibition ([11]; at 50.0 µM): 68.5%; growth inhibition ([11]; at 100.0 µM): 5%; growth inhibition ([12]; at 1.2 µM): 0%; growth inhibition ([12]; at 3.7 µM): -1%; growth inhibition ([12]; at 11.0 µM): 0%; growth inhibition ([12]; at 33.0 µM): -2%; growth inhibition ([12]; at 100.0 µM): -4%; growth inhibition ([13]; at 1.2 µM): -3%; growth inhibition ([13]; at 3.7 µM): -4%; growth inhibition ([13]; at 11.0 µM): -4%; growth inhibition ([13]; at 33.0 µM): -5%; growth inhibition ([13]; at 100.0 µM): -5%; growth inhibition ([14]; at 1.2 µM): -4%; growth inhibition ([14]; at 3.7 µM): -4%; growth inhibition ([14]; at 11.0 µM): -6%; growth inhibition ([14]; at 33.0 µM): -5%; growth inhibition ([14]; at 100.0 µM): -4%; growth inhibition [15, 17]: -4%; growth inhibition [15, 18]: 50%; growth inhibition ([15]; at 50.0 µM): 61.4%; growth inhibition ([16]; at 1.2 µM): -1%; growth inhibition ([16]; at 3.7 µM): -2%; growth inhibition ([16]; at 11.0 µM): -4%; growth inhibition ([16]; at 33.0 µM): -7%; growth inhibition ([16]; at 100.0 µM): -7%

**Q.** Which results are given for `CC(=O)OC1CCC2(C)C(=CCC3C4CCC5(OC6CC(C)CN(C(C)=O)C6C5C)C(C)=C4C(=O)C32)C1` (stereo not drawn)?
**A.** growth inhibition ([1]; at 1.2 µM): 18%; growth inhibition ([1]; at 3.7 µM): 12%; growth inhibition ([1]; at 11.0 µM): 57%; growth inhibition ([1]; at 33.0 µM): 97% (active); growth inhibition ([1]; at 100.0 µM): 96% (active); growth inhibition ([2]; at 1.2 µM): 2%; growth inhibition ([2]; at 3.7 µM): 2%; growth inhibition ([2]; at 11.0 µM): 28%; growth inhibition ([2]; at 33.0 µM): 97% (active); growth inhibition ([2]; at 100.0 µM): 94% (active); growth inhibition ([3]; at 1.2 µM): -39%; growth inhibition ([3]; at 3.7 µM): -28%; growth inhibition ([3]; at 11.0 µM): -7%; growth inhibition ([3]; at 33.0 µM): 6%; growth inhibition ([3]; at 100.0 µM): -1%; growth inhibition ([4]; at 1.2 µM): -26%; growth inhibition ([4]; at 3.7 µM): -30%; growth inhibition ([4]; at 11.0 µM): 61%; growth inhibition ([4]; at 33.0 µM): 97% (active); growth inhibition ([4]; at 100.0 µM): 96% (active); growth inhibition ([5]; at 1.2 µM): -49%; growth inhibition ([5]; at 3.7 µM): -31%; growth inhibition [5, 17]: 0%; growth inhibition ([5]; at 11.0 µM): 61%; growth inhibition ([5]; at 33.0 µM): 94% (active); growth inhibition [5, 18]: 96% (active); growth inhibition ([5]; at 50.0 µM): 83.2% (active); growth inhibition ([5]; at 100.0 µM): 95% (active); growth inhibition ([6]; at 1.2 µM): -32%; growth inhibition ([6]; at 3.7 µM): -32%; growth inhibition [6, 17]: -9%; growth inhibition ([6]; at 11.0 µM): 3%; growth inhibition ([6]; at 33.0 µM): 96% (active); growth inhibition [6, 18]: 98% (active); growth inhibition ([6]; at 50.0 µM): 68.4%; growth inhibition ([6]; at 100.0 µM): 89% (active); growth inhibition ([7]; at 1.2 µM): -30%; growth inhibition ([7]; at 3.7 µM): -17%; growth inhibition ([7]; at 11.0 µM): 50%; growth inhibition ([7]; at 33.0 µM): 96% (active); growth inhibition ([7]; at 100.0 µM): 89% (active); growth inhibition [8, 17]: 7%; growth inhibition [8, 18]: 96% (active); growth inhibition ([8]; at 50.0 µM): 69.4%; growth inhibition ([9]; at 1.2 µM): 1%; growth inhibition ([9]; at 3.7 µM): -12%; growth inhibition ([9]; at 11.0 µM): 41%; growth inhibition ([9]; at 33.0 µM): 98% (active); growth inhibition ([9]; at 100.0 µM): 92% (active); growth inhibition [10, 17]: 17%; growth inhibition [10, 18]: 98% (active); growth inhibition ([10]; at 50.0 µM): 84.2% (active); growth inhibition ([11]; at 1.2 µM): -2%; growth inhibition ([11]; at 3.7 µM): -23%; growth inhibition [11, 17]: 32%; growth inhibition ([11]; at 11.0 µM): 24%; growth inhibition ([11]; at 33.0 µM): 96% (active); growth inhibition [11, 18]: 98% (active); growth inhibition ([11]; at 50.0 µM): 81.2% (active); growth inhibition ([11]; at 100.0 µM): 95% (active)
